SMILES strings stand for the structures. Calls of active or inactive are those of the source. Unless noted, how the calls were made is not given here.

Assay [1] deals with Wnt5a (protein binding on small-molecule microarray). Kind of assay: small molecules binding Wnt5a protein – biophysical, small-molecule microarray, 635/667 nm fluorescence, primary screen (AID 1142).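 Further: fluorescence read at 667 nm with signal to noise per printed feature.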 The conditions noted are these: 635 nm fluorescence, higher = more signal.
The nature of assay [2]: ATP-based viability of Huh7 replicon cells – cell-based, CellTiter-Glo luminescence, basal, 48 h, cytotoxicity control for HCV replication inhibitor project, primary screen (AID 1143).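 Further: Huh7 hepatoma cells carrying a hepatitis C replication reporter with no stimulus; test concentration not given here.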 The conditions noted are these: Huh7 HCV replicon, CellTiter-Glo luminescence, 48 h, higher = more signal, called active from +8 up or from −8 down unless noted.
A short description of assay [3]: Pseudomonas biofilm growth suppression – PAO1 strain, BacTiter-Glo luminescence, LB-PBS, primary screen (AID 1144). The conditions noted are these: P. aeruginosa PAO1 biofilm, 12 h, higher = more signal.
Assay [4] in a line: basal CRE-LacZ reporter activity in PC12 – cell-based, unstimulated, primary screen (AID 1145). Conditions: no forskolin, luminescence, 4.5 h; higher = more signal, called active from +8 up or from −8 down unless noted.
The nature of assay [5]: forskolin-driven CRE-LacZ activity in PC12 – cell-based, CRE-LacZ reporter, forskolin-stimulated, primary screen (AID 1146).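 Further: PC12 cells with 6xCRE LacZ reporter stimulated by forskolin 10 µM; beta-galactosidase reporter signal reflecting CREB driven transcription.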 Conditions: luminescence, 4.5 h; higher = more signal, called active from +8 up or from −8 down unless noted.
The target of assay [6] is Streptavidin (Streptomyces avidinii) (UniProt P22629). Briefly: compounds binding control protein streptavidin – biophysical, small-molecule microarray, 635/667 nm fluorescence, artefact control for SMM compound annotation, primary screen (AID 1147).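 Further: signal reflects streptavidin binding to arrayed compounds as a control protein.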 Conditions: higher = more signal.
The nature of assay [7]: probe aInhba binding on compound microarray – biochemical, small-molecule microarray, 635/667 nm fluorescence, primary screen (AID 1148).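 Further: score merges 667nm spot fluorescence with signal-to-noise for antibody binding to printed compounds.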 Conditions: higher = more signal; small-molecule microarray, probe aInhba, fluorescence unless noted.
Assay [8] concerns the target Torsin-1A (Homo sapiens) (UniProt O14656). Briefly: TOR1A wild-type binding on microarray – cell lysate, small-molecule microarray, lysate, 635/667 nm, primary screen (AID 1149). The conditions noted are these: COS7 hTOR1A-WT lysate, 635 nm fluorescence, higher = more signal.
The target is the same in assay [9]. Briefly: torsin A mutant lysate binding on microarrays – cell lysate, small-molecule microarray, COS7 lysate, 635/667 nm fluorescence, primary screen (AID 1150).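 Further: score pools 667 nm emission and signal to noise measuring lysate protein binding.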 The conditions noted are these: COS7 hTOR1A mutant lysate, 635 nm fluorescence, higher = more signal.
Assay [10] relates to Sonic hedgehog protein (Shh). Briefly: Sonic hedgehog microarray binding compounds – biochemical, small-molecule microarray, 635/667 nm fluorescence, primary screen (AID 1151).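 Further: Shh protein binding to compounds spotted on small-molecule microarray slides; score combines spot fluorescence intensity with signal-to-noise across triplicate slides.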 The conditions noted are these: 635 nm fluorescence, higher = more signal.
Assay [11] is described as follows: optical density shifts of acrAB sulA E. coli – strain DRC41, OD650, 48 h, E. coli filamentation inducer project, primary screen (AID 1152).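 Further: E. coli MC1000 strain DRC41 lacking acrAB efflux pump and sulA.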 The conditions noted are these: higher = more signal, called active from +8 up or from −8 down unless noted.
The nature of assay [12]: probe aLefty1 binding on compound microarray – biochemical, small-molecule microarray, 635/667 nm fluorescence, primary screen (AID 1153).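 Further: score merges spot fluorescence with signal-to-noise ratio from the scanned slide images.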 Conditions: higher = more signal; small-molecule microarray, probe aLefty1, fluorescence unless noted.
A short description of assay [13]: plasmodial surface anion channel blockers, osmotic lysis – cell-based, P. falciparum Indochina, OD700, 1 h, primary screen (AID 1154). The conditions noted are these: P. falciparum Indochina infected RBC osmotic lysis; higher = more signal, called active from +8 up or from −8 down unless noted.
Assay [14] in a line: plasmodial surface anion channel blockers, osmotic lysis – cell-based, P. falciparum Indochina, OD700, 2 h, primary screen (AID 1155).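 Further: lysis reports solute entry through the parasite surface anion channel PSAC.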 The conditions noted are these: P. falciparum Indochina infected erythrocytes; higher = more signal, called active from +8 up or from −8 down unless noted.
The nature of assay [15]: changes in parasitized red cell lysis, either direction – P. falciparum Indochina, OD700, 3 h, PSAC antagonist project, primary screen (AID 1156). The conditions noted are these: P. falciparum-infected erythrocytes, osmotic lysis; higher = more signal, called active from +8 up or from −8 down unless noted.
A short description of assay [16]: plasmodial surface anion channel blockers, osmotic lysis – cell-based, P. falciparum Indochina, OD700, 18 h, primary screen (AID 1157). Conditions: P. falciparum Indochina infected erythrocytes, osmotic lysis OD700, 18 h; higher = more signal, called active from +8 up or from −8 down unless noted.
Assay [17] is described as follows: S6 kinase pathway phospho-S6 level changes – cell-based, A549, cytoblot, luminescence, serum-stimulated, primary screen (AID 1158).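 Further: serum-stimulated A549 lung adenocarcinoma cells; signal is phosphorylated S6 detected by cytoblot immunostaining with HRP secondary.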 Conditions: 5 h, higher = more signal.
The target of assay [18] is NADPH oxidase 2 (Homo sapiens) (UniProt P04839). Kind of assay: compounds shifting NOX2 Amplex Red fluorescence – cell-based, HEK293-NOX2, PMA-stimulated, NOX inhibitor project, primary screen (AID 1159). Further: test concentration not given here. Conditions: 45 min; higher = more signal, called active from +8 up or from −8 down unless noted.
Assay [19] deals with NADPH oxidase 4 (Homo sapiens) (UniProt Q9NPH5). Kind of assay: compounds shifting NOX4 Amplex Red fluorescence – cell-based, HEK293-NOX4, tetracycline-induced, NOX inhibitor project, primary screen (AID 1160). Conditions: HEK293-NOX4, Amplex Red H2O2 fluorescence, 45 min; higher = more signal, called active from +8 up or from −8 down unless noted.
Assay [20] has as its target NADPH oxidase 5 (Homo sapiens) (UniProt Q96PH1). Kind of assay: compounds shifting NOX5 Amplex Red fluorescence – cell-based, HEK293-NOX5, NOX inhibitor project, primary screen (AID 1161). Conditions: HEK293-NOX5, ionomycin, 45 min, higher = more signal.

Sequence of NADPH oxidase 5 (Homo sapiens) (Q96PH1 whole entry, looked up): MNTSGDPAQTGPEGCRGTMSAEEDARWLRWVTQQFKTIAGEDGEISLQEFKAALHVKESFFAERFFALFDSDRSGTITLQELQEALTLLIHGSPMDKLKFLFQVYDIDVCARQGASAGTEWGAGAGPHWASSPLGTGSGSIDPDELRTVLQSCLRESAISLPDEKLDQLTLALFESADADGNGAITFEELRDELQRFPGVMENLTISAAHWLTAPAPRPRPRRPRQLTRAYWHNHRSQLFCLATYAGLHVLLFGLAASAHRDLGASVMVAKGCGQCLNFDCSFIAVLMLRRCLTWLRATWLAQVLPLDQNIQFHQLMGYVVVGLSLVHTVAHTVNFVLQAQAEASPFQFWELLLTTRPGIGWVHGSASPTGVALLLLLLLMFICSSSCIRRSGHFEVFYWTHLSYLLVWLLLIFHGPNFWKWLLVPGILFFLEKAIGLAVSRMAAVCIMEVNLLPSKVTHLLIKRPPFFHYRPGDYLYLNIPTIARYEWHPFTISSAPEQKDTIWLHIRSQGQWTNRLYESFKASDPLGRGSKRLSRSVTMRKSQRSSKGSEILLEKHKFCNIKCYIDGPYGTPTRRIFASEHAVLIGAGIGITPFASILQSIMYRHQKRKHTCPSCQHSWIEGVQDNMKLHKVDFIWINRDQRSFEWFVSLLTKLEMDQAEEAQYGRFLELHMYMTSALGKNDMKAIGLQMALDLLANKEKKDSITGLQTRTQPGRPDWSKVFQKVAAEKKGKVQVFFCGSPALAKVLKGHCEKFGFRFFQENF
Sequence of NADPH oxidase 4 (Homo sapiens) (Q9NPH5 whole entry, looked up): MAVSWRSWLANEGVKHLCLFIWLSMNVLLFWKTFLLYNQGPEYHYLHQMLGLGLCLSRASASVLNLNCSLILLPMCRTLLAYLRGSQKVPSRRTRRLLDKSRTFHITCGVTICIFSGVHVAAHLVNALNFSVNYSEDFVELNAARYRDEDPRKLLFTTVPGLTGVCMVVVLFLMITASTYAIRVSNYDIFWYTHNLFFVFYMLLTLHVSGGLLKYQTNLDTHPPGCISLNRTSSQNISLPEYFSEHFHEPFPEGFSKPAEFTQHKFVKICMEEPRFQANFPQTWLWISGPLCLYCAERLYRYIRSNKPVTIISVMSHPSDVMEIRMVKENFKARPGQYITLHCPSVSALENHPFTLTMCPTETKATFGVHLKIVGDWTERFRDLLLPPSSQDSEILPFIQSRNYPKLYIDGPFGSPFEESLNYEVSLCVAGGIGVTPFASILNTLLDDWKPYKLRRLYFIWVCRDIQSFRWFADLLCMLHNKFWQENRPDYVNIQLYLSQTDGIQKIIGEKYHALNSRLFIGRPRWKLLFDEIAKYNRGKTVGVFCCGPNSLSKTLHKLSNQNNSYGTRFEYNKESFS
Sequence of Torsin-1A (Homo sapiens) (O14656 whole entry, looked up): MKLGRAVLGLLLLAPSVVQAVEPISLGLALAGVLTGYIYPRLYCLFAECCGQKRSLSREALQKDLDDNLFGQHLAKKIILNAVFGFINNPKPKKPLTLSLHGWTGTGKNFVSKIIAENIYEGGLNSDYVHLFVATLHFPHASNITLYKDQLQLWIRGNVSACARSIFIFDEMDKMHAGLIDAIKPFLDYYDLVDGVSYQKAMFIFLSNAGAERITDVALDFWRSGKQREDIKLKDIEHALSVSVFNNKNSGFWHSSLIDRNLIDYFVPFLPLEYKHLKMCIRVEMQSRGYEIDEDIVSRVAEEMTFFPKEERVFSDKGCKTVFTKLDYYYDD
Sequence of Streptavidin (Streptomyces avidinii) (P22629 whole entry, looked up): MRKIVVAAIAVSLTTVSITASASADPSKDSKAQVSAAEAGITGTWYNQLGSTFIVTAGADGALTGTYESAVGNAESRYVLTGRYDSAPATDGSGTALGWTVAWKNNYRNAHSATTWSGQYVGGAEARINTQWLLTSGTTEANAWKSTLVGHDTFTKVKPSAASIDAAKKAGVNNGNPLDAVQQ
Sequence of NADPH oxidase 2 (Homo sapiens) (P04839 whole entry, looked up): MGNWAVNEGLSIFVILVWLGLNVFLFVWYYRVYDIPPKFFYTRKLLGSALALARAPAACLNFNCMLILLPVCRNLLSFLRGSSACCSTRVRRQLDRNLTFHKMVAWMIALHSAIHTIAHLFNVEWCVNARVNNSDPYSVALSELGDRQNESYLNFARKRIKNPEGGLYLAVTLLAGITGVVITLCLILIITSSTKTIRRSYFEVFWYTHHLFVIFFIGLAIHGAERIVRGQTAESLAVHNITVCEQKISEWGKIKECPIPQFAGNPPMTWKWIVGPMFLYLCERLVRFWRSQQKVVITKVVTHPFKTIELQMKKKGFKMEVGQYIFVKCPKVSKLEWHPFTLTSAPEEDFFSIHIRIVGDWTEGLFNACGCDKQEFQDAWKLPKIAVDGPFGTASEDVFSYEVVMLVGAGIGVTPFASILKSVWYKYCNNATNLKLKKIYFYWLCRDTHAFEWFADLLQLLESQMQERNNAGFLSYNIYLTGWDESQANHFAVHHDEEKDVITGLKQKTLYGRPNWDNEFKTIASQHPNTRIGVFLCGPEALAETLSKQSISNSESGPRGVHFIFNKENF

For the molecule `CCCc1cc2c(n1Cc1ccco1)C(C)C1CN(C(=O)c3ccccc3)C(C)(C(=O)OC)C21` (stereo not given), the composite z-score amounted to 0.326 in assay [1]; 1 in [6]; 0.173 in [7]; 0.556 with Torsin-1A (Homo sapiens) [8]; 0.944 in the assay with Torsin-1A (Homo sapiens) [9]; 0.357 in assay [10]. In assay [12], the composite z-score was determined as 0.439. Besides, the z-score is -2.79 (inactive) in assay [2]; 0.666 (inactive) in assay [3]; 0.394 (inactive) in assay [4]; 0.718 (inactive) in [5]; -2.11 (inactive) in [11]; 5.21 (inactive) in [13]. Also, the z-score in assay [14] is 0.63 (inactive); in [15], 0.952 (inactive); in assay [16], 0.495 (inactive); in assay [17], -0.11; in assay [18] it was -1.61 (inactive); in [19], -6.73 (inactive). The z-score in assay [20] was -3.84.
For the molecule `C[C@@H]1Cc2c(cnc3c2CN(C)CC3)CO1`, the composite z-score in assay [1] was 0.0844; in [6] it was -0.179; in [7], -0.0523; with Torsin-1A (Homo sapiens) [8], 0.742; with Torsin-1A (Homo sapiens) [9], 1.12; in assay [10] it was 1.71. The composite z-score in [12] was -0.152. Moreover, the z-score is -1.38 (inactive) in assay [2]; -0.181 (inactive) in assay [3]; -0.258 (inactive) in assay [4]; -1.05 (inactive) in assay [5]; -0.397 (inactive) in [11]; -0.0969 (inactive) in assay [13]. The z-score in assay [14] was -0.0787 (inactive); in [15], 0.123 (inactive); in assay [16] it was 0.0517 (inactive); in [17] it was -0.0609; in [18] it was 1.5 (inactive); in assay [19], 0.188 (inactive). Further, in assay [20], the z-score is -0.719.
Take `COC(=O)NCC=Cc1nc(CCC=CC(=O)O[C@H]2CC3CC(=O)O[C@@H](C=CCC(C)C)C[C@@H]4CC[C@H](C)[C@@H](C[C@@H](OC)C[C@H](C2)O3)O4)co1`: the composite z-score in [1] was -0.335; in [6], -0.875; in [7], -0.159; with Torsin-1A (Homo sapiens) [8], -0.429; with Torsin-1A (Homo sapiens) [9] it was -0.653; in [10], 0.0788. Also, the composite z-score in assay [12] is -0.213. The z-score was -3.73 (inactive) in [2]; 0.881 (inactive) in [3]; 0.106 (inactive) in assay [4]; -1.96 (inactive) in assay [5]; -0.0987 (inactive) in assay [11]; 0.465 (inactive) in assay [13]. For the same molecule, the z-score in [14] is 0.0987 (inactive); in [15] it was -0.0546 (inactive); in [16] it was -0.195 (inactive); in [17], -0.975; in assay [18], 0.902 (inactive); in assay [19], 0.594 (inactive). Besides, in assay [20], the z-score is -0.00689.
As for `C[C@H]1O[C@H]2C3=C(C(=O)[C@@H]4O[C@@H]4[C@@H]3O)[C@@H]1[C@@H]1[C@@H](C)OC=C3[C@@H](O)[C@H]4O[C@H]4C(=O)[C@]312`, the composite z-score is -0.176 in assay [1]; -0.418 in [6]; -0.208 in assay [7]; 0.251 with Torsin-1A (Homo sapiens) [8]; -0.306 with Torsin-1A (Homo sapiens) [9]; 0.534 in assay [10]. Moreover, in assay [12], the composite z-score is -0.321. The z-score in [2] is -3.24 (inactive); in [3], -1.61 (inactive); in [4] it was 1.65 (inactive); in [5] it was 1.76 (inactive); in assay [11], -0.209 (inactive); in [13] it was -0.49 (inactive). For the same molecule, the z-score was -0.569 (inactive) in assay [14]; 0.276 (inactive) in assay [15]; -0.987 (inactive) in [16]; 1.5 in assay [17]; -0.203 (inactive) in assay [18]; -0.0614 (inactive) in [19]. Moreover, the z-score in assay [20] amounted to 0.441.
As for `OCc1ccc(C2=CC(c3cccs3)N(Cc3cccc(OC(F)(F)F)c3)CC2)cc1` (stereo not given), the composite z-score in assay [1] is 0.136; in [6], -0.0232; in [7], -0.0719; with Torsin-1A (Homo sapiens) [8] it was 0.761; in the assay with Torsin-1A (Homo sapiens) [9] it was 1.16; in assay [10], 1.05. Besides, the composite z-score in [12] is -0.148. In addition, the z-score in assay [2] is -4.06 (inactive); in [3] it was 1.28 (inactive); in [4], 1.54 (inactive); in assay [5], -0.162 (inactive); in assay [11] it was -0.915 (inactive); in assay [13], 3.92 (inactive). The z-score in assay [14] is 1.2 (inactive); in [15], -0.18 (inactive); in assay [16] it was 0.822 (inactive); in assay [17], -0.0923; in assay [18] it was 0.655 (inactive); in [19], -0.666 (inactive). Also, the z-score in [20] is -1.38.
Turning to `CN1CCc2nc(CO)c(CO)cc2C1`, the composite z-score was 0.233 in assay [1]; 0.0991 in assay [6]; 0.0442 in [7]; -0.0701 with Torsin-1A (Homo sapiens) [8]; 0.557 with Torsin-1A (Homo sapiens) [9]; 0.424 in assay [10]. The molecule also registered a composite z-score in assay [12] of 0.0504. Further, the z-score is -0.0958 (inactive) in [2]; 0.424 (inactive) in assay [3]; 1.37 (inactive) in [4]; -0.0826 (inactive) in [5]; 0.0958 (inactive) in assay [11]; 0.297 (inactive) in assay [13]. The z-score in [14] is 0.538 (inactive); in [15], -0.508 (inactive); in assay [16], 0.101 (inactive); in assay [17], -0.121; in [18] it was 1.62 (inactive); in [19] it was -1.25 (inactive). In addition, the z-score in assay [20] was -0.795.
As to `C=C(CC1(C(C)NP(=O)(c2ccccc2)c2ccccc2)CC1)c1ccccc1` (stereo not given), the composite z-score was 0.41 in assay [1]; 0.416 in [6]; 0.122 in [7]; -1.03 with Torsin-1A (Homo sapiens) [8]; 0.0087 with Torsin-1A (Homo sapiens) [9]; 0.0881 in assay [10]. In assay [12], this molecule displayed a composite z-score of 0.603. Besides, the z-score is -2.48 (inactive) in assay [2]; -0.917 (inactive) in assay [3]; 0.0109 (inactive) in assay [4]; 1.49 (inactive) in [5]; -1.67 (inactive) in assay [11]; 2.42 (inactive) in assay [13]. Moreover, the z-score was 0.809 (inactive) in assay [14]; 0.512 (inactive) in assay [15]; 1.03 (inactive) in assay [16]; 0.984 in assay [17]; -0.412 (inactive) in assay [18]; -3.69 (inactive) in assay [19]. The z-score in assay [20] is -3.82.
Take `COC(=O)C1(C)C=C2C(=C(C)C(=O)C2C)CN1` (stereo not given): the composite z-score is -0.163 in [1]; -0.164 in [6]; 0.0442 in [7]; 0.219 with Torsin-1A (Homo sapiens) [8]; -0.186 with Torsin-1A (Homo sapiens) [9]; -0.473 in assay [10]. The same molecule showed a composite z-score in assay [12] of 0.257. Further, the z-score in assay [2] was 0.0631 (inactive); in assay [3], -0.596 (inactive); in [4] it was -0.182 (inactive); in [5], 3.71 (inactive); in assay [11], -1.84 (inactive); in [13], 0.539 (inactive). The z-score in assay [14] is 0.405 (inactive); in [15] it was 1.16 (inactive); in assay [16] it was 0.643 (inactive); in [17], -0.232; in assay [18], -0.172 (inactive); in assay [19] it was -2.31 (inactive). The z-score in assay [20] was -3.35.

Values taken from PubChem BioAssay.
